# Publication PMC5540273 (PLoS ONE, 2017)
# What was measured:
# Settings in all cases: concentration: 1 μM, replicates: in singlicate; n = 1
# MAP3K3 = system: MAP3K3
# MAP3K4 = system: MAP3K4
# MAP4K2 = system: MAP4K2
# MAP4K3 = system: MAP4K3
# MAP4K4 = system: MAP4K4
# MAP4K5 = system: MAP4K5
# MAPKAPK2 = system: MAPKAPK2
# MAPKAPK5 = system: MAPKAPK5
# MARK1 = system: MARK1
# MARK2 = system: MARK2
# MARK3 = system: MARK3
# MARK4 = system: MARK4
# MAST1 = system: MAST1
# MEK1 = system: T1, MEK1
# T1 construct: gene MAP2K1
# MEK2 = system: T2, MEK2
# T2 construct: gene MAP2K2
# MEK3 = system: T3, MEK3
# T3 construct: gene MAP2K3
# MEK4 = system: T4, MEK4
# T4 construct: gene MAP2K4
# MEK5 = system: T5, MEK5
# T5 construct: gene MAP2K5
# MEK6 = system: T6, MEK6
# T6 construct: gene MAP2K6
# MELK = system: MELK
# 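Also: KINOMEscan kinase panel screen.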
SMILES,%Inh (MAP3K3) [%],%Inh (MAP3K4) [%],%Inh (MAP4K2) [%],%Inh (MAP4K3) [%],%Inh (MAP4K4) [%],%Inh (MAP4K5) [%],%Inh (MAPKAPK2) [%],%Inh (MAPKAPK5) [%],%Inh (MARK1) [%],%Inh (MARK2) [%],%Inh (MARK3) [%],%Inh (MARK4) [%],%Inh (MAST1) [%],%Inh (MEK1) [%],%Inh (MEK2) [%],%Inh (MEK3) [%],%Inh (MEK4) [%],%Inh (MEK5) [%],%Inh (MEK6) [%],%Inh (MELK) [%]
Cl.Cn1ccc(-c2cccc(Nc3ccnc4cc(-c5nccs5)ccc34)c2)n1 [GW525701],0,10,14,0,20,0,21,0,28,100,0,0,12,0,0,0,8,86,0,0
Clc1ccc(-c2cc(-c3c[nH]nc3-c3ccccn3)ccn2)cc1 [GW681251],0,19,0,0,63,18,13,0,0,0,0,0,0,39,0,0,2,0,0,40
C[C@H]1CC[C@@H](C(=O)Nc2ccccc2)CN1c1cc(-c2ccc3c(N)n[nH]c3c2)nc(N)n1 [GSK2283293],34,5,0,0,7,0,22,0,0,0,0,0,0,0,0,0,3,11,0,0
COC(=O)c1cccc(NC(=O)NCCNc2ccnc(Nc3ccc(F)cc3)n2)c1 [GSK1379883],0,0,0,0,0,0,24,0,0,0,0,2,0,1,0,0,13,9,0,17
CN1CCC(n2cnc(-c3ccc(F)cc3)c2-c2ccnc(NC3CCNCC3)n2)CC1 [SB-229482],0,1,12,0,0,0,8,6,8,13,0,6,27,0,0,18,0,0,0,0
O=C(Nc1ccccc1)Nc1ccc(Oc2ccc3nccn3n2)cc1,9,21,0,0,0,0,0,0,0,0,9,7,0,17,32,0,0,0,0,10
CN1c2ccc(-c3ccc(C(=O)NCCO)cc3)cc2-c2[nH]ncc2S1(=O)=O,40,0,26,11,27,25,0,0,38,24,0,35,0,0,27,25,0,68,1,32
CS(=O)(=O)CCNCc1nc(-c2ccc3ncnc(Nc4ccc(OCc5cccc(F)c5)c(Cl)c4)c3c2)cs1.Cl [GW583340],0,4,0,0,0,0,4,0,0,0,0,0,0,0,0,0,3,57,0,0
COC(=O)c1c(-c2ccccc2)c2cc(Cl)ccc2c(=O)n1Cc1ccc(S(C)(=O)=O)cc1,26,0,3,13,0,0,24,0,0,0,0,0,0,0,29,9,10,0,4,0
COc1cc2ncnc(Nc3ccc(OCc4ccccc4Br)c(Cl)c3)c2cc1OC.Cl [GI261590],0,0,0,11,0,17,15,0,29,0,1,11,0,19,13,0,0,98.9,0,0
